Screening results: PubChem BioAssay, National Center for Advancing Translational Sciences (NCATS)
TSHR antagonist = antagonists of human thyroid stimulating hormone receptor | TSHR-expressing cells, TSH-stimulated cAMP HTRF, 2 h; active compounds read low | activity change, negative = inhibition, % at 11.5 µM | actives 0.2% (n = 330,000);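 active = activity change below a set negative limit, meaning inhibition stronger than a set level, cut at about -70% in these data; inconclusive = activity change between two set negative limits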; also: % is scaled to controls: 0 for no effect and ±100 for the full control effect
Target sequence (P16473 whole entry, looked up): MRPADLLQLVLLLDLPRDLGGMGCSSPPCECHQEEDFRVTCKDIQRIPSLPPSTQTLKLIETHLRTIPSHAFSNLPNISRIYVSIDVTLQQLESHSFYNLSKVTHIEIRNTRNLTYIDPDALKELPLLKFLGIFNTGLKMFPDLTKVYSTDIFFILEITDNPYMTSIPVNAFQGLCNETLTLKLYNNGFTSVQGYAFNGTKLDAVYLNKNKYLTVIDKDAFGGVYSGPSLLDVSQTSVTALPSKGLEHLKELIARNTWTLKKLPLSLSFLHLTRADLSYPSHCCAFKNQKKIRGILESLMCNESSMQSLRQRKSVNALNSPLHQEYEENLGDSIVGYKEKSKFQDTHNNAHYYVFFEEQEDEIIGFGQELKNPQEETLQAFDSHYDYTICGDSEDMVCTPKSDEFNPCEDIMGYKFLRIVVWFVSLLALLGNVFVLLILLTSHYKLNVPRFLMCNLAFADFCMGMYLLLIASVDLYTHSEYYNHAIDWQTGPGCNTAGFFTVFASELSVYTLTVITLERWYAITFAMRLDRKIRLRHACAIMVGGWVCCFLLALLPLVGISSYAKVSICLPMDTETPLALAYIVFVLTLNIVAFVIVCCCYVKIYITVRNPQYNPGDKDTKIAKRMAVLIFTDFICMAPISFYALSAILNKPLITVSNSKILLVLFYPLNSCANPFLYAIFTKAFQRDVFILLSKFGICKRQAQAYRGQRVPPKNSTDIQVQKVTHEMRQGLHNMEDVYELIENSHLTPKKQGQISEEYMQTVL
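Antagonism was scored as loss of TSH-driven cAMP in TSHR cells, stimulated with 4nM TSH (EC80) for 2 hours at 37 deg C and detected by homogeneous HTRF competition immunoassay.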
VDR inh = inhibitors of human vitamin D receptor; P11473; VDR-SRC2-3 peptide fluorescence polarization, 2 h; Potency, µM, without a hit: max response, negative = inhibition, usual class: inhibitors; actives 0.93% (n = 400,000); AID 504847; also: potency is read from the fitted curve at half-maximal effect; % is scaled to controls: 0 for no effect and ±100 for the full control effect
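VDR–SRC2-3 interaction, FP format. Cmpds 23 nl via pintool, brief spin, 2 h ambient incubation.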
PLK1 PBD inh = PLK1 (human) polo-box domain binding inhibition; Potency, µM, without a hit: max response, negative = inhibition, actives largely listed as inhibitors; AID 720504; P53350; Plk1 PBD binding of FITC phosphopeptide, fluorescence polarization; actives 2.8% (n = 360,000); also: potency is read from the fitted curve at half-maximal effect; series mostly up to about 57 µM; % is scaled to controls: 0 for no effect and ±100 for the full control effect; nearly all actives have a fitted effect of over 65% in size
uPA generation = cell surface uPA generation inhibition; cell surface uPA generation assay, qHTS; Potency, µM (titrated, usually from 38.3 µM), inactives show at the highest dose activity change, negative = inhibition, actives largely listed as inhibitors; actives 0.31% (n = 330,000); active = well fitted inhibition curve with a large enough effect; inconclusive = small, poorly fitted or top-dose-only effect; inactive = no such curve, though single readings can be large or run the other way; tested in mouse RAW 264.7 cells; also: potency is read from the fitted curve at half-maximal effect; % is scaled to controls: 0 for no effect and ±100 for the full control effect; nearly all actives have a fitted effect of over 55% in size
TSG101-PTAP inh = blocks PTAP/TSG101 interaction to inhibit HIV-1 budding. AID 493005. 340,000 tested, under 10 active. Potency, µM (titrated, usually from 115 µM), for inactives: top-dose activity change, negative = inhibition, usual class: inhibitors. Fluorescence polarization, FITC-PTAP peptide / Tsg101 binding. Q99816; active = well fitted inhibition curve with a large enough effect in the main read-out, with a control signal flat, not every such curve was filed as active; inconclusive = small, poorly fitted or top-dose-only effect, or effect the other way, or a change in a side signal; inactive = no such curve, though single readings can be large or run the other way; also: potency is read from the fitted curve at half-maximal effect; % of control where 0% means no effect
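Fluorescence polarization binding of Tsg101 binding domain (10 uM final) to FITC-labeled PTAP peptide (50 nM final) in HEPES pH 7.5 buffer with NaCl, Tween 20, EDTA, TCEP. Compounds added before peptide; binding 20 min at RT.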
* hit, by the source's call. Most compounds without a hit are left out; they make up all but 3.1% or so of the library. Unless noted, calls follow the shape of the dose curve; as a rule, active = well fitted curve in the direction sought with a large enough effect; inconclusive = small, poorly fitted or top-dose-only effect, or another doubt; inactive = no such curve, though single readings can be large; an effect the other way counts as inactive or inconclusive.

What do the screens show for `CCOC(=O)/C(C#N)=C1/C=Nc2ccccc2N1`?
TSHR antagonist: -12.2; VDR inh: 6.6%; PLK1 PBD inh: -1.2%; uPA generation: -4.2%; TSG101-PTAP inh: -3.3%

What do the screens show for `COc1cccc(CNC(=O)C2CSC3(C)CCC(=O)N23)c1` (stereo not drawn)?
TSHR antagonist: 6.9; VDR inh: -6.5%; PLK1 PBD inh: 3.4%; uPA generation: -4.8%; TSG101-PTAP inh: 5.0%

Results for CN1/C(=N\O)c2cccc3cccc1c23 ?
TSHR antagonist: -5.1; VDR inh: inconclusive; PLK1 PBD inh: 26.7µM*; uPA generation: -3.0%; TSG101-PTAP inh: -6.6%

How did COc1ccc(OC)c(S(=O)(=O)N2CC=C(c3c(C)n(CC(=O)N4CCCC4)c4ccccc34)CC2)c1 do in these assays?
VDR inh: -2.4%

How did CC(=O)Nc1ccc(SCC(=O)Nc2cc(C)on2)cc1 do in these assays?
TSHR antagonist: 14.6; VDR inh: -21.8%; PLK1 PBD inh: 23.8µM*; uPA generation: -6.5%; TSG101-PTAP inh: 1.3%

What do the screens show for `COc1ccc2[nH]c(C)c(CN3CCCCC3)c(=O)c2c1`?
TSHR antagonist: 3.9; VDR inh: -8.7%; PLK1 PBD inh: 1.6%; uPA generation: -1.4%; TSG101-PTAP inh: 3.4%

Results for CCOc1ccc(OCc2ccc(C(=O)O)o2)cc1 ?
TSHR antagonist: -7.6; VDR inh: -9.1%; PLK1 PBD inh: -8.4%; uPA generation: 1.0%; TSG101-PTAP inh: -2.6%

How did CC(=O)Nc1sc(N/N=C\c2cccc(Cl)c2)nc1-c1cccs1 do in these assays?
TSHR antagonist: -0.4; VDR inh: 7.08µM*; PLK1 PBD inh: inconclusive; uPA generation: -15.1%; TSG101-PTAP inh: 2.4%

How did Nc1nonc1-c1nc2ccccc2n1CC(=O)Nc1cccc(Cl)c1Cl do in these assays?
VDR inh: -8.0%

How did CC(C)c1nnc(NC(=O)c2nc(SCc3ccc(F)cc3)ncc2Cl)s1 do in these assays?
VDR inh: 0.5%

How did CCOc1ccc(N(CC(=O)Nc2ccccc2OCC)S(=O)(=O)c2c(C)noc2C)cc1 do in these assays?
TSHR antagonist: -8.4; VDR inh: -2.0%; PLK1 PBD inh: -1.6%; uPA generation: 1.26µM*; TSG101-PTAP inh: -1.6%

Results for Cc1[nH]c2ccccc2c1C(c1ccccn1)N1CCC(C(N)=O)CC1 (stereo not drawn) ?
VDR inh: inconclusive; PLK1 PBD inh: 6.7µM*; uPA generation: 7.9%; TSG101-PTAP inh: -0.9%

What do the screens show for `O=C(NCCc1ccc(Cl)cc1)Nc1ccc(F)cc1`?
TSHR antagonist: -1.7; VDR inh: -11.8%; PLK1 PBD inh: 23.8µM*; uPA generation: 2.4%; TSG101-PTAP inh: 1.8%

Results for O=C(O)CN1C(=O)/C(=C\c2cccc(OCc3ccccc3F)c2)SC1=S ?
TSHR antagonist: -11.3; VDR inh: inconclusive; PLK1 PBD inh: 29.9µM*; uPA generation: -7.2%; TSG101-PTAP inh: -7.2%

Results for CC(=O)OCC1=C(C(=O)O)N2C(=O)C(NC(=O)c3ccc(COc4ccc(Cl)cc4)o3)C2SC1 (stereo not drawn) ?
TSHR antagonist: -9.8; VDR inh: 44.7µM*; PLK1 PBD inh: inconclusive; TSG101-PTAP inh: -5.4%

Results for CCCC(=O)NC(NC1CCS(=O)(=O)C1)C(Cl)(Cl)Cl (stereo not drawn) ?
TSHR antagonist: 5.3; VDR inh: -1.6%; PLK1 PBD inh: 26.7µM*; uPA generation: 4.7%; TSG101-PTAP inh: -4.6%

Results for Cc1ccccc1-c1cncnc1Nc1ccc(F)cc1 ?
VDR inh: -9.8%

What do the screens show for `Cc1cc(Br)cn2c(Cc3ccsc3)c(-c3ccco3)nc12`?
PLK1 PBD inh: 23.8µM*

What do the screens show for `CCn1cc(S(=O)(=O)c2ccccc2)c(=O)c2cc(C)ccc21`?
VDR inh: -8.1%

Results for CCOC(=O)c1c(SCCN2CCCC2)n(-c2ccccc2)c(=S)n(-c2ccccc2)c1=O ?
VDR inh: 70.8µM*; PLK1 PBD inh: -26.9%; uPA generation: -2.3%; TSG101-PTAP inh: -3.9%

What do the screens show for `COc1ccc(-c2ccc(CN3C(C(C)C)C(=O)N(Cc4cn(CC5CCCCC5)nn4)CCS3(=O)=O)cc2)cc1` (stereo not drawn)?
PLK1 PBD inh: -10.2%

What do the screens show for `O=C(Nc1ccccc1C(=O)N1CCCCC1)NC1CCCCC1`?
TSHR antagonist: 3.2; VDR inh: -19.2%; PLK1 PBD inh: 21.2µM*; uPA generation: -1.7%; TSG101-PTAP inh: -1.2%

How did CC1=C/C(=N\OS(=O)(=O)c2ccccc2)C(C(C)C)=CC1=O do in these assays?
TSHR antagonist: -84.5*; VDR inh: inconclusive; PLK1 PBD inh: -15.1%; uPA generation: -10.8%; TSG101-PTAP inh: 0.5%

Results for Cc1ccc(OCC(=O)N(Cc2ccc(C)o2)C2CCS(=O)(=O)C2)cc1 (stereo not drawn) ?
TSHR antagonist: -0.4; VDR inh: inconclusive; PLK1 PBD inh: 26.7µM*; uPA generation: -24.5%; TSG101-PTAP inh: -2.9%

How did COc1ccc(Cl)cc1NC(=O)CSc1nnc(CNC(=O)c2ccco2)o1 do in these assays?
TSHR antagonist: -2.2; VDR inh: -6.4%; PLK1 PBD inh: -6.4%; uPA generation: 5.4%; TSG101-PTAP inh: -7.2%

Results for Cc1cc(N(C)Cc2ccccc2)n2nc(-c3ccc(C(C)(C)C)cc3)nc2n1 ?
VDR inh: 4.0%

What do the screens show for `O=C(CCl)N1CCCC1c1ccc2c(c1)OCCO2` (stereo not drawn)?
TSHR antagonist: -1.6; VDR inh: inconclusive; PLK1 PBD inh: 26.7µM*; uPA generation: -1.6%; TSG101-PTAP inh: 3.9%

How did CC(C)C(OC(=O)C1=Cc2ccccc2OC1)C(=O)NCC1CCCO1 (stereo not drawn) do in these assays?
VDR inh: -17.7%; PLK1 PBD inh: 21.2µM*; uPA generation: 4.1%; TSG101-PTAP inh: -5.2%

What do the screens show for `Cc1ccc(C)c(Cn2c(SCC(=O)NCc3ccccc3)nc3ccccc32)c1`?
VDR inh: 5.6%

Results for N#Cc1ccc(CN2CC[C@@]3(CCCN(C(=O)c4cc(C(F)(F)F)cc(C(F)(F)F)c4)C3)C2)cc1 ?
VDR inh: -26.8%

What do the screens show for `Cc1ccc(C)c(N2CCN(C(=O)c3ccc4nc(-c5ccco5)c(-c5ccco5)nc4c3)CC2)c1`?
TSHR antagonist: 11.1; VDR inh: -19.3%; PLK1 PBD inh: 5.97µM*; TSG101-PTAP inh: -0.5%

How did COc1ccc(OC)c(/C=C2\SC(=S)N(NS(=O)(=O)c3ccc(C)cc3)C2=O)c1 do in these assays?
TSHR antagonist: -17.2; VDR inh: inconclusive; PLK1 PBD inh: 26.7µM*; uPA generation: 2.4%; TSG101-PTAP inh: -1.7%
